Here are results for 23 compounds from the supplement of paper PMC7156485.

Details in all cases: concentration: 10 µM; 24 h
The subject of assay [1] is HCC1569. Kind of assay: cell number relative to DMSO (% of DMSO); higher = more cells (less growth inhibition / toxicity). The gist of the method: (§1)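 In 384-well plates holding 800 HCC1569 or TDF cells per well in RPMI with 10% FBS, compounds were tested at 10 µM for 24 h at 37 °C in triplicate. Fixation used 3.7% formaldehyde. Staining used a rabbit anti-H1.0 antibody with an AlexaFluor 647 secondary, plus DAPI. Each value, H1.0 nuclear intensity or cell number, is a median of replicates shown as percent of the plate control, and HCC1569 values were smoothed for positional effects.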

For assay [2], the system named is TDF. Described as above. The procedure, abridged:
as §1

In assay [3] the test system is TDF. Kind of assay: H1.0 immunofluorescence intensity relative to DMSO (% of DMSO); higher = stronger H1.0 induction, active = 120 or more. The gist of the method: as §1
The subject of assay [4] is HCC1569. The assay is described as follows: H1.0 immunofluorescence intensity relative to DMSO (% of DMSO); higher = stronger H1.0 induction, active = 140 or more. The gist of the method:
as §1
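Throughout, for H1.0 immunofluorescence intensity relative to DMSO: TDF is a line of transformed human dermal fibroblasts of mesenchymal origin.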
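Throughout, for cell number relative to DMSO: TDF denotes transformed human dermal fibroblasts of mesenchymal origin.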

Turning to `CCCCNc1ncc(C(=O)NCc2ccc(-n3ccnc3)cc2)c(NC2CCC(O)CC2)n1` (configuration not stated), the cell number turned out to be 65.8 in the assay on HCC1569 [1] and 63.4 in the assay with TDF [2]. Besides, the H1.0 immunofluorescence intensity with TDF [3] was 118 (inactive); with HCC1569 [4] it was 104 (inactive).

On to `CCCCCCC=CCCCCCCCCC(=O)O` [10(Z)-Heptadecenoic acid], for which the results for the cell number with HCC1569 [1] and with TDF [2] were 99.6 and 95.4, respectively. Besides, the H1.0 immunofluorescence intensity with TDF [3] is 101 (inactive); in the assay with HCC1569 [4], 102 (inactive).

On to `CSCC[C@@H](C=O)NC(=O)[C@H](CC(C)C)NC(=O)[C@H](CC(C)C)NC(C)=O`, for which the cell number stood at 99.2 with HCC1569 [1] and 95.5 with TDF [2]. Besides, the H1.0 immunofluorescence intensity with TDF [3] was 96.4 (inactive); with HCC1569 [4], 92.2 (inactive).

For `O=C(O)COc1ccc(C(=O)c2cccs2)c(Cl)c1Cl` [[2,3-dichloro-4-(2-thienylcarbonyl)phenoxy]acetic acid], the cell number in the assay on HCC1569 [1] is 106; in the assay with TDF [2] it was 99.8. The results for the H1.0 immunofluorescence intensity in the assay on TDF [3] and in the assay with HCC1569 [4] were 95.1 (inactive) and 109 (inactive), respectively.

For `COc1ccc(C2Sc3ccccc3N(CCN(C)C)C(=O)C2OC(C)=O)cc1.Cl` (configuration not stated) [Diltiazem hydrochloride], the results for the cell number in the assay on HCC1569 [1] and in the assay with TDF [2] were 101 and 100, respectively. Moreover, the H1.0 immunofluorescence intensity is 93 (inactive) in the assay on TDF [3] and 98.3 (inactive) with HCC1569 [4].

`O=C(NCCCCCCNC(=O)ON=C1CCCCC1)ON=C1CCCCC1`: the cell number came to 96.6 in the assay on HCC1569 [1] and 100 in the assay with TDF [2]. Moreover, the H1.0 immunofluorescence intensity in the assay with TDF [3] is 98 (inactive); in the assay with HCC1569 [4], 97.1 (inactive).

Take `CNCCCN1c2ccccc2CCc2ccccc21.Cl` [Desipramine hydrochloride]: the results for the cell number with HCC1569 [1] and with TDF [2] were 102 and 97.5, respectively. Further, the H1.0 immunofluorescence intensity was 98.7 (inactive) in the assay on TDF [3] and 92.6 (inactive) in the assay with HCC1569 [4].

For `COc1ccc(C2OCC3C(c4ccc(OC)c(OC)c4)OCC23)cc1OC` (configuration not stated) [Eudesmine], the cell number in the assay with HCC1569 [1] was 102; in the assay with TDF [2] it was 104. Moreover, the figures for the H1.0 immunofluorescence intensity with TDF [3] and with HCC1569 [4] were 97.6 (inactive) and 107 (inactive), respectively.

Turning to `NCCCCN=C(N)N.O=S(=O)(O)O` [Agmatine sulfate], the cell number was found to be 106 in the assay on HCC1569 [1] and 98.2 in the assay on TDF [2]. Further, the values for the H1.0 immunofluorescence intensity in the assay on TDF [3] and in the assay with HCC1569 [4] were 88.7 (inactive) and 92.4 (inactive), respectively.

As for `CN(C)C(N)=NCCCC(N)C(=O)O.Cl` (configuration not stated) [N^G,N^G-Dimethylarginine hydrochloride], the results for the cell number in the assay with HCC1569 [1] and in the assay with TDF [2] were 104 and 96.5, respectively. For the same compound, the H1.0 immunofluorescence intensity in the assay with TDF [3] was 91.6 (inactive); with HCC1569 [4], 94.5 (inactive).

For the compound `CCCCCCCC/C=C\CCCCCCC(O)C(=O)O` (configuration not stated) [(9Z)-2-hydroxy-9-octadecenoic acid], the cell number in the assay on HCC1569 [1] came out at 100; with TDF [2] it was 88.9. The figures for the H1.0 immunofluorescence intensity in the assay with TDF [3] and in the assay on HCC1569 [4] were 102 (inactive) and 91.2 (inactive), respectively.

Take `CC(C)N=c1cc2n(-c3ccc(Cl)cc3)c3ccccc3nc-2cc1Nc1ccc(Cl)cc1`: the values for the cell number in the assay on HCC1569 [1] and in the assay with TDF [2] were 89.6 and 72.2, respectively. For the same compound, the H1.0 immunofluorescence intensity with TDF [3] is 109 (inactive); in the assay on HCC1569 [4] it was 118 (inactive).

With `CCCCCC(O)C=CC=CCC=CCC=CCCCC(=O)O` (configuration not stated), the cell number with HCC1569 [1] was 103; in the assay with TDF [2], 100. Besides, the H1.0 immunofluorescence intensity with TDF [3] is 96.7 (inactive); in the assay with HCC1569 [4], 99.7 (inactive).

Turning to `CC[C@H](C)C(=O)O[C@H]1C[C@H](O)C=C2C=C[C@H](C)[C@H](CC[C@@H](O)C[C@@H](O)CC(=O)[O-])[C@H]21.[Na+]`, the cell number stood at 101 in the assay with HCC1569 [1] and 93.2 with TDF [2]. The H1.0 immunofluorescence intensity in the assay with TDF [3] was 95.9 (inactive); with HCC1569 [4], 98.1 (inactive).

In the case of `Cn1c(=O)c2[nH]c(-c3ccccc3)nc2n(C)c1=O` [1,3-Dimethyl-8-phenylxanthine], the values for the cell number with HCC1569 [1] and in the assay on TDF [2] were 105 and 110, respectively. Moreover, the H1.0 immunofluorescence intensity was 88 (inactive) in the assay with TDF [3] and 92 (inactive) in the assay with HCC1569 [4].

With `C[N+](C)(C)CCOC(N)=O` [Carbamylcholine], the results for the cell number in the assay with HCC1569 [1] and with TDF [2] were 103 and 107, respectively. Besides, the H1.0 immunofluorescence intensity in the assay on TDF [3] is 93.3 (inactive); in the assay on HCC1569 [4], 99.8 (inactive).

On to `N=c1ccn2c(n1)OC1C(O)C(CO)OC12` (configuration not stated) [Cyclocytidine], for which the cell number with HCC1569 [1] is 76.4; in the assay on TDF [2] it was 51.7. Further, the H1.0 immunofluorescence intensity with TDF [3] was 103 (inactive); in the assay with HCC1569 [4], 101 (inactive).

Take `Cc1ccc(NC2=CC(=O)c3sc(C)nc3C2=O)cc1`: the cell number was found to be 27.9 with HCC1569 [1] and 14.5 with TDF [2]. The H1.0 immunofluorescence intensity in the assay on TDF [3] was 122 (active); in the assay on HCC1569 [4], 104 (inactive).

As to `CC1CCC2(OC1)OC1CC3C4CCC5CC(O)CCC5(C)C4CCC3(C)C1C2C` (configuration not stated) [Sarsasapogenin], the cell number with HCC1569 [1] came to 100; in the assay on TDF [2], 105. Moreover, the H1.0 immunofluorescence intensity was 106 (inactive) in the assay with TDF [3] and 107 (inactive) with HCC1569 [4].

On to `CC(C)C(CO)Nc1nc(Nc2cc(N)cc(Cl)c2)c2ncn(C(C)C)c2n1` (configuration not stated) [Aminopurvalanol A], for which the cell number with HCC1569 [1] came out at 65.5; in the assay on TDF [2] it was 83.4. Also, the H1.0 immunofluorescence intensity in the assay on TDF [3] is 97.4 (inactive); with HCC1569 [4] it was 145 (active).

Turning to `COc1ccc2cc(C(C)C(=O)[O-])ccc2c1.[Na+]` (single isomer, unassigned; (-)) [(-)-Naproxen sodium], the cell number stood at 105 in the assay with HCC1569 [1] and 93.1 in the assay with TDF [2]. Besides, the H1.0 immunofluorescence intensity with TDF [3] was 96.1 (inactive); in the assay on HCC1569 [4], 102 (inactive).

Turning to `O=C1C(=O)C(c2ccc(O)c(O)c2)Oc2cc(O)cc(O)c21` (configuration not stated) [2-(3,4-dihydroxyphenyl)-3,5,7-trihydroxy-4H-chromen-4-one], the cell number in the assay with HCC1569 [1] worked out at 81.2; in the assay on TDF [2], 74.4. In addition, the H1.0 immunofluorescence intensity was 103 (inactive) in the assay on TDF [3] and 158 (active) in the assay on HCC1569 [4].

Consider `CC(=O)OCC1(O)CC23CCC4c5ccoc5C=CC4(C)C2CCC1C3` (configuration not stated) [Kahweol Acetate], for which the cell number in the assay with HCC1569 [1] is 103; in the assay with TDF [2], 95.3. Further, the H1.0 immunofluorescence intensity is 105 (inactive) in the assay on TDF [3] and 98.9 (inactive) with HCC1569 [4].
